Reference: PubChem BioAssay (NCATS)
“And” between values parts separate entries of the source, which are not always exact repeats. Equal values may be shown once. Inconclusive results are not listed. A call without a number means that no potency is given here. The source made the active and inactive calls. Unless noted, calls follow the shape of the dose curve; as a rule, active = well fitted curve in the direction sought with a large enough effect; inconclusive = small, poorly fitted or top-dose-only effect, or another doubt; inactive = no such curve, though single readings can be large; an effect the other way counts as inactive or inconclusive.

What was measured:
[1] = AP1 Signaling Pathway (AID 357; active = well fitted curve in either direction with a large enough effect, not every such curve was filed as active); details: ME-180 AP-1-bla reporter, EGF-induced, beta-lactamase ratio, 5 h; at 38 µM (top of the series)
Summary of the method: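 ME-180 cells with beta-lactamase reporter under AP-1 response element, stimulated with EC50 EGF; compounds tested in titration series, 5 h at 37 °C. CCF4 substrate added 2.5 h at room temperature; 460/530 nm emission ratio gave %activity and AC50.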

[2] = biological target: Cytochrome P450 1A2 (Homo sapiens) (UniProt P05177); assay: p450-cyp1a2 (AID 410; calls by dose curve)
Sequence of Cytochrome P450 1A2 (Homo sapiens) (P05177 whole entry, looked up): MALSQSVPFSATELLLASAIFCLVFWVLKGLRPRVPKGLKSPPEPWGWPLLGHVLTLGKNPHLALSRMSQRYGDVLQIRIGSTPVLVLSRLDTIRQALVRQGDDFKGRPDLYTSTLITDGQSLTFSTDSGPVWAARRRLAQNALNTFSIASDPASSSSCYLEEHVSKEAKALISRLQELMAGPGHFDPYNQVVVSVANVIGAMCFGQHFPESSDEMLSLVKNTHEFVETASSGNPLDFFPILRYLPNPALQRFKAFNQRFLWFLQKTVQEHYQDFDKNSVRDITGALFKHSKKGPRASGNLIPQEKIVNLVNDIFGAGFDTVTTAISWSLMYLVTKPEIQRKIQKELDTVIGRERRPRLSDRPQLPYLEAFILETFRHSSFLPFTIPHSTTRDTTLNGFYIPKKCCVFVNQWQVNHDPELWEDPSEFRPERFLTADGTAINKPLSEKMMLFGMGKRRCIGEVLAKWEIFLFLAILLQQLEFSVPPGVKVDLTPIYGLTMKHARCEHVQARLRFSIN
Summary of the method: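 Human CYP1A2 (20nM) demethylated Luciferin-ME at its Km (100uM) in 100mM KPO4. After 10 min compound preincubation, NADPH regeneration ran the reaction 60 min at room temperature. Luciferin was read by luminescence, normalized to 57 uM furafylline.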

[3] = NFAT Signaling Pathway (AID 444; active = well fitted curve in either direction with a large enough effect, not every such curve was filed as active;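 also: carbachol stimulus at about its EC50 of 1 µM final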); details: Jurkat NFAT-bla M1, carbachol, beta-lactamase ratio, 5 h; at 38 µM (top of the series)
Summary of the method: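 Jurkat cells carrying an NFAT-driven β-lactamase reporter and co-transfected muscarinic M1 receptor were treated with compound plus carbachol (1 uM final, an EC50 level) for 5 h at 37 °C. CCF4 loading followed for 1 h at RT; 460/530 nm ratio gave %activity.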

[4] = Stat Signaling Pathway (AID 446; active = well fitted curve in either direction with a large enough effect, not every such curve was filed as active;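 also: ME-180 cervical cancer cells given 40 pM IL-6 alongside compound; SIE-controlled beta-lactamase reporter measured as 460/530 nm FRET emission ratio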); details: ME-180 SIE beta-lactamase reporter, IL-6 stimulated, 5 h; at 38 µM (top of the series)
Summary of the method: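 ME-180 cells carrying a SIE-driven beta-lactamase reporter are stimulated with 40 pM IL-6 for 5 h at 37C in the presence of compound. The 460/530 nm FRET substrate ratio is read after 2.5 h at RT. Data are normalised to 300 pM IL-6 and to 125 nM JAK inhibitor controls.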

[5] = biological target: Glucocorticoid receptor (Homo sapiens) (UniProt P04150); assay: GR-GFP Redistribution (AID 450;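 active = compounds whose dose series gives a full or clear partial fitted curve of increased nuclear translocation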; also: potency is read from the fitted curve at half-maximal effect); details: U2OS GR-GFP nuclear translocation, laser cytometry, 2 h
Sequence of Glucocorticoid receptor (Homo sapiens) (P04150 whole entry, looked up, the tested form may be a part): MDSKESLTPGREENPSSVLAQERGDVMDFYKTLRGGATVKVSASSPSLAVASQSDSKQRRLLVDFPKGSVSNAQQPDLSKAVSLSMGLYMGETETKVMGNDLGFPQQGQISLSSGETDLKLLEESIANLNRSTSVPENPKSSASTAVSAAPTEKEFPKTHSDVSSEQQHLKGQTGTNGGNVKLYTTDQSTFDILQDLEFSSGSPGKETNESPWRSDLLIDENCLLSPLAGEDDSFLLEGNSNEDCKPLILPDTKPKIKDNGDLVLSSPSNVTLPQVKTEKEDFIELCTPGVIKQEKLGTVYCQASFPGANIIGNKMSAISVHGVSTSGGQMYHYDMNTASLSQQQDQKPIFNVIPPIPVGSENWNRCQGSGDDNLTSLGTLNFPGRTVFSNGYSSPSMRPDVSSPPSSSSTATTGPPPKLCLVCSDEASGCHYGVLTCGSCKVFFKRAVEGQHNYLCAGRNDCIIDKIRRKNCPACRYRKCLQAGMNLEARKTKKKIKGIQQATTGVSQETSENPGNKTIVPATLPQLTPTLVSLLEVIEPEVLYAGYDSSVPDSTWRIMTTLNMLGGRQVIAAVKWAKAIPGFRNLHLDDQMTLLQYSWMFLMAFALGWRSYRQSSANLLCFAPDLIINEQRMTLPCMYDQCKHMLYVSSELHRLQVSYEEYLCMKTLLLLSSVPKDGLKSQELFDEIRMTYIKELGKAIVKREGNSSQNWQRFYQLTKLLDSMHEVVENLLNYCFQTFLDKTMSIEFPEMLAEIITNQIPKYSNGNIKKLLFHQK

[6] = biological target: Glucocorticoid receptor (Homo sapiens) (UniProt P04150); assay: GR-EFC Redistribution (AID 451; calls by dose curve; also: potency is read from the fitted curve at half-maximal effect); details: CHO-K1 GR-EFC translocation, beta-gal luminescence, 2 h
Summary of the method: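 CHO-K1 cells stably expressing nuclear-localized β-gal enzyme acceptor and GR fused C-terminally to the enzyme donor fragment; ligand-driven nuclear translocation restores β-gal by complementation. Compounds titrated up to 46 uM final, 2 h at 37 °C; luminescence read.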

[7] = biological target: Mitogen-activated protein kinase 10 (Mus musculus) (UniProt Q61831); assay: JNK3 AlphaScreen Assay (AID 530; active = well fitted curve in either direction with a large enough effect, not every such curve was filed as active;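 also: kinase came from lysate of stimulated human HepG2 cells; signal reports phosphorylation of biotinylated GST-cJun 1-79 at Ser73 with 10 µM ATP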)
Summary of the method: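 JNK3 came from HepG2 lysates pre-activated with IL-1beta and TNF-alpha and phosphorylated biotinylated GST-cJun (1-79) at 10 uM ATP, pH 7.6, room temperature. Compounds were titrated. AlphaScreen signal used anti-phospho-cJun (Ser73) antibody.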

[8] = biological target: 3',5'-cyclic-AMP phosphodiesterase 4B (Homo sapiens) (UniProt Q07343); assay: qHTS Assay for Inhibitors of PDE-IV (AID 607; active = well fitted activation curve with a large enough effect in the main read-out, with a control signal flat, not every such curve was filed as active)
Sequence of 3',5'-cyclic-AMP phosphodiesterase 4B (Homo sapiens) (Q07343 whole entry, looked up): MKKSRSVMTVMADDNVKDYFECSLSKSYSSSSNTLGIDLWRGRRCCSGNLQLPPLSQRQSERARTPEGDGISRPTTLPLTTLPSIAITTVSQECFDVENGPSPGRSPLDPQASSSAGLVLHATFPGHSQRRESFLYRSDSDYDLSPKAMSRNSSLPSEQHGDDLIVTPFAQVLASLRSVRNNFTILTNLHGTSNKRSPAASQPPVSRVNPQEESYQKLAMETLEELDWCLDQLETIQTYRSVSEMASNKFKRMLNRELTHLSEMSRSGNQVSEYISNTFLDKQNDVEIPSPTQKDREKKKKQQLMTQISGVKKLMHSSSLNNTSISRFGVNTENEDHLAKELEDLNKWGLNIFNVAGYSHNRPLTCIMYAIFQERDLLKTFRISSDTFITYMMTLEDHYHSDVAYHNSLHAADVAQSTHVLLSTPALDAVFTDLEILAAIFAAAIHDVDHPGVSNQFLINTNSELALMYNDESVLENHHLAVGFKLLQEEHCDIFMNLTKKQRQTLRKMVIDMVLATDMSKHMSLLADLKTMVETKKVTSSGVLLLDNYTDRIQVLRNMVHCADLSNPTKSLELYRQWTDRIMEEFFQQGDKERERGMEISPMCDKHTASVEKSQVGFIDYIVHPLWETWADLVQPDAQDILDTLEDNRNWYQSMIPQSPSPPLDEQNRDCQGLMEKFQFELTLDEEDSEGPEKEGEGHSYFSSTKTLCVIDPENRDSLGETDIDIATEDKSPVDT
Summary of the method: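 HEK293 ACTOne cells with CNG channel (1000/well), endogenous PDE4; membrane potential dye, compounds up to 22.9 uM final. Fluorescence Ex 535/Em 590; RO 20-1724 (100 uM final) as reference.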

[9] = biological target: Guanine nucleotide-binding protein G(i) subunit alpha-1 (Homo sapiens) (UniProt P63096); assay: qHTS Assay for Inhibitors of RGS12 GoLoco Motif Activity (Green Fluorophore) (AID 879);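 also: negative values mean loss of peptide binding seen as reduced polarization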
Sequence of Guanine nucleotide-binding protein G(i) subunit alpha-1 (Homo sapiens) (P63096 whole entry, looked up): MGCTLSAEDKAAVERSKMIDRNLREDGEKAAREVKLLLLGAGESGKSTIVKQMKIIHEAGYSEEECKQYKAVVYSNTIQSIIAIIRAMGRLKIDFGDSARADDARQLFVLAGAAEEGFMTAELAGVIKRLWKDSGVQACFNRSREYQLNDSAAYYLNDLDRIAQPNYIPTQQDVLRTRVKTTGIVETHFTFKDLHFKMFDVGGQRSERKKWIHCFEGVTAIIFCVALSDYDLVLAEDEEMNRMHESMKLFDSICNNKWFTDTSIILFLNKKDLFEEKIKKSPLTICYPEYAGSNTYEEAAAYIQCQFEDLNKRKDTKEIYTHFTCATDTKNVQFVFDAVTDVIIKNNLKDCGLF
Summary of the method: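 Fluorescence polarization assay: 50 nM Gαi1 with 10 nM FITC-labeled RGS12 GoLoco peptide in 10 mM Tris pH 7.5, 150 mM NaCl, 0.1 mM GDP, 0.05% NP40, 10 min at room temperature with compound.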

[10] = biological target: Cytochrome P450 2C9 (Homo sapiens) (UniProt P11712); assay: qHTS Assay for Inhibitors and Substrates of Cytochrome P450 2C9 (AID 883); also: nearly all actives have a fitted effect of over 60% in size
Sequence of Cytochrome P450 2C9 (Homo sapiens) (P11712 whole entry, looked up): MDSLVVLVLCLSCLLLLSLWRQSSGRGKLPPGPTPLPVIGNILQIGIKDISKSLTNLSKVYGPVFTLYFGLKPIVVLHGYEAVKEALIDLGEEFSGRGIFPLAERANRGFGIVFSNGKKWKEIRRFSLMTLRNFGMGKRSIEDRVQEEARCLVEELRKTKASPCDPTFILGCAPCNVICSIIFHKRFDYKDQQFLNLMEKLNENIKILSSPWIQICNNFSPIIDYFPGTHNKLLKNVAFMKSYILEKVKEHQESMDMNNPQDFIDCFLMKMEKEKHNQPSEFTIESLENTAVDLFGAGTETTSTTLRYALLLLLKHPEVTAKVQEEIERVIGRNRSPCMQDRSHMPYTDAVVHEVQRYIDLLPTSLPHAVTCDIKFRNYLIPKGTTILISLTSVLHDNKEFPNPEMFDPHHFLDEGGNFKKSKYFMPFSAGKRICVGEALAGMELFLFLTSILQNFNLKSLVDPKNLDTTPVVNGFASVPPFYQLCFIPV
Summary of the method: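 CYP2C9 deoxyluciferin hydroxylation, 37C, 60 min with NADPH regeneration; 10nM enzyme, 100uM Luciferin-H (KM). Glo detection reagent stopped reaction; luminescence normalized to sulphaphenazole (57uM) full inhibition.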

[11] = biological target: Cytochrome P450 2C19 (Homo sapiens) (UniProt P33261); assay: qHTS Assay for Inhibitors and Substrates of Cytochrome P450 2C19 (AID 899); also: nearly all actives have a fitted effect of over 60% in size
Sequence of Cytochrome P450 2C19 (Homo sapiens) (P33261 whole entry, looked up): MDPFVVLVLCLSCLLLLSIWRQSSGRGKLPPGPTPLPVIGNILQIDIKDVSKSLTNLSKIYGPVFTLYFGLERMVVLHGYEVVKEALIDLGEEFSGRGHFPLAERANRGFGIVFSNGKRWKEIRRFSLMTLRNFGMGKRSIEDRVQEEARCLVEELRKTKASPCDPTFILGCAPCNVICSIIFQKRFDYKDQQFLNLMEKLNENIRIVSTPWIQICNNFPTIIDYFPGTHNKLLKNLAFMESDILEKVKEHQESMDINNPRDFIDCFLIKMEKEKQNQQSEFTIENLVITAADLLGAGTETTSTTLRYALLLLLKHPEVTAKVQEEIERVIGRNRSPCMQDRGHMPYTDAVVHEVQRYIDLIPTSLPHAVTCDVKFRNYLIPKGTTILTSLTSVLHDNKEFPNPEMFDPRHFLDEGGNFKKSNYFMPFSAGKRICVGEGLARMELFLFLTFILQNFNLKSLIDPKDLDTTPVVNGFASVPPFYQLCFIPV
Summary of the method: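 In 50mM KPO4, the reaction held 5nM enzyme and KM-level (10uM) Luciferin-H EGE; it ran 60 min at 37C after NADPH regeneration and a 10 min compound preincubation. Luminescence values were scaled to 57uM ketoconazole as complete inhibition.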

[12] = Confirmation and Secondary Assay for Modulators of Hemoglobin Beta Chain Splicing at IVS2 654 locus (AID 910)
Summary of the method: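 HeLa cells stably carrying EGFP interrupted by mutant beta-globin IVS2-654 intron (CMV-driven) were treated with compound for 2 days at 37C; corrected splicing was scored as total peak GFP intensity per well (488 nm excitation, 500-520 nm emission).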

[13] = qHTS Assay for Identification of Small Molecule Agonists for Thrombopoietin (TPO) Signaling Pathway (AID 917)
Summary of the method: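 Murine Ba/F3 cells stably expressing human TPO receptor and a Glycoprotein IIb promoter–luciferase reporter were IL-3-starved overnight, then treated with compounds plus TPO (26 pM final, its EC50) for 24 hrs at 37 C; luminescence was read.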

[14] = Confirmation and Secondary Assay for Modulators of Hemoglobin Beta Chain Splicing at IVS2 705 locus (AID 930);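 also: HeLa cells stably expressing the EGFP-705 splicing reporter; GFP fluorescence per well restored by corrected splicing of the IVS2-705 intron in EGFP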
Summary of the method: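 Stable HeLa line with EGFP disrupted by mutant beta-globin intron 2 (705). Overnight attachment, then 2 days of compound at 37C, 5% CO2. Signal: peak GFP intensity summed over objects 5-250 µm.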

[15] = biological target: Muscarinic acetylcholine receptor M1 (Rattus norvegicus) (UniProt P08482); assay: qHTS Assay for Antagonists of Acetylcholine Muscarinic M1 Receptor: Measurement of IP-One Response (AID 944); also: nearly all actives have a fitted effect of over 75% in size
Summary of the method: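 CHO cells expressing rat M1 receptor, recovered overnight, were pre-incubated 10 min with compound, then stimulated 30 min with carbachol at EC80 (200 nM) in LiCl-containing buffer, pH 7.4. IP1 accumulation was read by HTRF (620/665 nm).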

[16] = biological target: Pyruvate kinase (Leishmania mexicana) (UniProt Q27686); assay: qHTS Validation Assay for Inhibitors of Leishmania Mexicana Pyruvate Kinase (AID 945)
Sequence of Pyruvate kinase (Leishmania mexicana) (Q27686 2-499 E452W): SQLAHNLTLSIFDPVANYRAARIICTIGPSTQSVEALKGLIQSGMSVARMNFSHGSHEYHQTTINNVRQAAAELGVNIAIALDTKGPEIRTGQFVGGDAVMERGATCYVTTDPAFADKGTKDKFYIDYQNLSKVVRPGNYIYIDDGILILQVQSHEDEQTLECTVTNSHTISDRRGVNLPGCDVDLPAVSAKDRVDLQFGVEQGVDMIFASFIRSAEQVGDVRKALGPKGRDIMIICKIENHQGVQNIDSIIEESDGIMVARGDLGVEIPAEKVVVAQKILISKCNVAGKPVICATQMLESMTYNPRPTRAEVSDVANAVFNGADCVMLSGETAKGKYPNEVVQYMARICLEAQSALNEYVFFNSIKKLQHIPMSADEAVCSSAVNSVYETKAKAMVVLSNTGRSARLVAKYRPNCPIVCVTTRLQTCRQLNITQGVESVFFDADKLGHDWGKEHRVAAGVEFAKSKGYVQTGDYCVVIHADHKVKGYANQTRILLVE
Summary of the method: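 Mutant LmPYK (E451W), 0.2 nM, plus 0.5 mM PEP and 0.1 mM ADP in 50 mM imidazole pH 7.2 containing 0.01% Tween 20 and 0.05% BSA. Incubated 1 h at room temperature; luminescence via PKLight, normalized to DMSO.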

[17] = biological target: Pyruvate kinase PKM (Homo sapiens) (UniProt P14618); assay: qHTS Assay for Activators of Human Muscle Pyruvate Kinase (AID 954; active = well fitted curve in the direction sought with a large enough effect, not every such curve was filed as active)
Sequence of Pyruvate kinase PKM (Homo sapiens) (P14618 whole entry, looked up): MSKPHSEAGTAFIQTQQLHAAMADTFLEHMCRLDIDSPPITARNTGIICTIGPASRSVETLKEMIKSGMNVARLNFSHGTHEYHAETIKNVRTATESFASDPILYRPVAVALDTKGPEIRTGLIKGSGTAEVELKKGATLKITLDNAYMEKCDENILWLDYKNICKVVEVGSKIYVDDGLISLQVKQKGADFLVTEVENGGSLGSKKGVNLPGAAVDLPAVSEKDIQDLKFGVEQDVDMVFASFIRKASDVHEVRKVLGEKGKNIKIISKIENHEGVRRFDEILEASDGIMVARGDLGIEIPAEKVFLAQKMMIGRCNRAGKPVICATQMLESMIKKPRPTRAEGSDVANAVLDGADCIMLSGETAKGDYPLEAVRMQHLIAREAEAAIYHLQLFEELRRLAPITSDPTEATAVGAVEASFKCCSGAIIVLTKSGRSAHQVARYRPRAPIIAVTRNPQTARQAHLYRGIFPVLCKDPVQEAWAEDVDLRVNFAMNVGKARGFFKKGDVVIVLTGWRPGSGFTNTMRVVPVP
Summary of the method: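 Purified human PKM2 (0.1 nM) with 0.5 mM PEP (Km) and 0.1 mM ADP in 50 mM imidazole pH 7.2, KCl, MgCl2, 1 h at room temperature; ATP formed read by coupled luciferase luminescence. Normalized to no-enzyme/110 uM thiadiazolimine inhibition; 0.3 nM enzyme column for activation.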

[18] = biological target: Alpha-galactosidase A (Homo sapiens) (UniProt P06280); assay: Counterscreen for Glucocerebrosidase Inhibitors: qHTS Assay for Human alpha-Galactosidase at pH 4.5 (AID 992)
Sequence of Alpha-galactosidase A (Homo sapiens) (P06280 whole entry, looked up): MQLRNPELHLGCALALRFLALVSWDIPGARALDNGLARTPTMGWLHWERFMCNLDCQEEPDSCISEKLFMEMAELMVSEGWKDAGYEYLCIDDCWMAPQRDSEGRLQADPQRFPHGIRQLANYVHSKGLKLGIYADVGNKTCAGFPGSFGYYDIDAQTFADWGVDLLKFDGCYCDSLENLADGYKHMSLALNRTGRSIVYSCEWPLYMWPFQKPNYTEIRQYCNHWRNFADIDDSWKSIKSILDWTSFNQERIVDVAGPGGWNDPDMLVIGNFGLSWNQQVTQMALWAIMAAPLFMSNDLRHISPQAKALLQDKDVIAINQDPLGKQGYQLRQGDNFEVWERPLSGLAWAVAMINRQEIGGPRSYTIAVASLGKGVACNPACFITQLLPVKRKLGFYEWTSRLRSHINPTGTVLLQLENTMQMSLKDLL
Summary of the method: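 Human enzyme (2 nM) with 80 uM 4-methylumbelliferyl alpha-D-galactopyranoside in 50 mM citric acid, 0.005% Tween-20, pH 4.5, 20 min at room temperature. Compounds 0.7 nM–77 uM; fluorescence Ex 365/Em 440 after pH 10 stop; AC50 from Hill fits.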

[19] = biological target: alpha-glucosidase (Oryza sativa, rice) (UniProt Q653V4); assay: Counterscreen for Glucocerebrosidase Inhibitors: qHTS Assay for Rice alpha-Glucosidase at pH 5.0 (AID 997)
Summary of the method: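 Rice alpha-glucosidase (4 nM final) with 400 uM 4-methylumbelliferyl-alpha-D-glucopyranoside in citrate buffer pH 5.0, 20 min at room temperature, stopped at pH 10; fluorescence 365/440 nm, compounds 0.7 nM–77 uM, AC50 from Hill fits.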

[20] = Validation of Assay for Modulators of Lamin A Splicing (AID 1459; active = well fitted curve in the direction sought with a large enough effect in the signal ratio; the % refers to the signal ratio;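 also: cells exposed to compound for two days before reading; ratio rise marks activators and ratio drop marks inhibitors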)
Summary of the method: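 S3 HeLa cells stably expressing a lamin A-EGFP splicing minigene and DsRed2 were seeded at 600 cells/well in Opti-MEM with 2% FBS, pin-dosed, and incubated 48 hrs at 37 °C, 5% CO2. Laser-scanning cytometry (488 nm) gave GFP/RFP total intensity ratio.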

[21] = qHTS Assay for Lipid Storage Modulators (AID 1519; calls by dose curve); details: Drosophila S3 cells, BODIPY lipid droplet/cell ratio, laser cytometry, cells loaded with oleic acid
Summary of the method: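 Cells seeded at 5,000 per well were treated with compounds over a concentration series and loaded with oleic acid (400 uM, as added). Lipid droplet fluorescence (488 nm excitation, 500-530 nm channel) was read by laser-scanning cytometry and normalized to 20 uM Triacsin C.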

Compound: O=C(O)c1cc(=O)c2ccc(Cl)cc2[nH]1
- activity change, negative = inhibition [1]: -5.86% (inactive)
- Potency [2]: inactive
- activity change, negative = inhibition [3]: 3.07% (inactive)
- activity, negative = inhibition [4]: 42.7% (inactive)
- Potency [5]: > 46 µM (inactive)
- Potency [6]: > 46 µM (inactive)
- Potency [7]: inactive
- Potency [8]: inactive
- outcome [9]: inactive
- Potency [10]: inactive
- Potency [11]: inactive
- outcome [12]: inactive
- Potency [13]: inactive
- outcome [14]: inactive
- Potency [15]: inactive
- Potency [16]: inactive
- outcome [17]: inactive
- outcome [18]: inactive
- outcome [19]: inactive
- outcome [20]: inactive
- activity change, negative = inhibition ([21]; at 57.5 µM (top of the series)): 4.77% (inactive) and 6.7% (inactive)
- max response ([21]; measured here: cell count channel max response): 15.1% and -2.23%
